The supplement of paper PMC10127200
Structures can show the parent of a compound that is named as a salt.

How the values were obtained:
Test in all cases: Euclidean distance of Cell Painting phenotypic profile (signed KS, 77 features) to DMSO centroid (dimensionless distance); 5 or 10 uM (library dependent); higher = stronger phenotypic change vs DMSO (phenoactivity)
Details in all cases: 48 h
786-O = test system: 786-O
How it was run: (§1)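 Five cancer lines, together with a healthy fibroblast line, received library compounds for 48 h at a library-dependent 10 or 5 uM and 0.1% DMSO final. Harmony then derived 77 features from confocal 20X images (9 fields/well) of the stained cells, scoring each as a signed Kolmogorov-Smirnov statistic against same-plate vehicle wells. After plate-position correction, correlation weighting and replicate averaging at the top dose, phenoactivity was taken as each profile's Euclidean distance to the median vehicle profile.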

A549 = test system: A549
How it was run: as §1

DU145 = test system: DU145
How it was run: as §1

FB = test system: FB
How it was run: as §1

HEPG2 = test system: HEPG2
How it was run: as §1

OVCAR4 = test system: OVCAR4
How it was run: as §1

SMILES	Euclidean distance (786-O)	Euclidean distance (A549)	Euclidean distance (DU145)	Euclidean distance (FB)	Euclidean distance (HEPG2)	Euclidean distance (OVCAR4)
O=C(Nc1c(Cl)cncc1Cl)c1ccc(OC(F)F)c(OCC2CC2)c1 [Roflumilast]	1.07	1.27	0.92	0.952	0.815	1.12
CC(=O)Nc1ccc(NC(=S)NC(=O)c2ccc(C(C)(C)C)cc2)cc1 [Tenovin-1]	2.16	1.83	0.772	0.753	1.08	1.03
O=C(Nc1cnn2ccc(N3CCC[C@@H]3c3cc(F)ccc3F)nc12)N1CC[C@H](O)C1 [Larotrectinib (LOXO-101) sulfate]	0.597	0.899	1.05	0.634	0.551	1.27
CC[C@H](C)C(=O)O[C@H]1CCC=C2C=C[C@H](C)[C@H](CC[C@@H]3C[C@@H](O)CC(=O)O3)[C@H]21 [Mevastatin]	2.6	1.88	0.707	3.12	1.43	1.64
C[C@H]1c2cccc(O)c2C(=O)C2=C(O)[C@]3(O)C(=O)C(C(N)=O)=C(O)[C@@H](N(C)C)[C@@H]3[C@@H](O)[C@@H]21 [Doxycycline]	1.5	1.3	0.845	0.954	0.564	1.67
Cc1ccc(C(=O)Nc2ccc(Oc3cc4cnn(C)c4cc3-c3cn[nH]c3)c(F)c2)c(=O)n1-c1ccc(F)cc1	1.83	1.59	1.22	3.01	2.28	1.67
COc1ccc(Cn2ccc3ccc(C(=O)NO)cc32)cc1	1.83	1.18	1.25	2.16	1.5	0.415
O=[N+]([O-])c1ccc(O)c2ncccc12 [Nitroxoline]	2.71	2.74	1.76	1.94	1.71	2.24
CCNC(=O)CCC/C=C\C[C@@H]1[C@@H](/C=C/[C@@H](O)CCc2ccccc2)[C@H](O)C[C@@H]1O [Bimatoprost]	1.63	1.42	0.906	1.4	0.869	1.27
CN(C)c1ccc2nc3ccc(=[N+](C)C)cc-3sc2c1 [Methylene Blue]	2.57	2.62	1.71	3.26	2.63	2.92
O=C(N[C@H](CO)[C@H](O)c1ccc([N+](=O)[O-])cc1)C(Cl)Cl [Chloramphenicol]	1.22	1	1.35	0.994	0.584	1.3
CC(C(=O)O)c1ccc2c(c1)[nH]c1ccc(Cl)cc12 (stereo unspecified) [Carprofen]	1.08	0.684	0.84	1.38	0.421	1.11
C[C@@H](Oc1cc(-n2cnc3ccc(CN4CCN(C)CC4)cc32)sc1C(N)=O)c1ccccc1C(F)(F)F	3.44	3.82	4.26	3.6	3.95	2.85
CC(C)C[C@H](NC(=O)[C@H](CCc1ccccc1)NC(=O)CN1CCOCC1)C(=O)N[C@@H](Cc1ccccc1)C(=O)N[C@@H](CC(C)C)C(=O)[C@@]1(C)CO1 [Carfilzomib (PR-171)]	5.78	4.54	5.77	0.729	4.79	5.41
O=S(=O)(O)c1cc(O)ccc1O [Ethamsylate]	0.716	0.847	0.74	1.11	0.713	1.57
CN[C@H]1C(=O)N[C@@H]2Cc3ccc(cc3)Oc3cc4cc(c3O[C@@H]3O[C@H](C(=O)O)[C@@H](O)[C@H](O)[C@H]3NC(=O)CCCCCCCCC(C)C)Oc3ccc(cc3Cl)[C@@H](O)[C@@H]3NC(=O)[C@H](NC(=O)[C@@H]4NC(=O)[C@@H](NC2=O)c2cc(cc(O)c2Cl)Oc2cc1ccc2O)c1ccc(O)c(c1)-c1c(O[C@H]2O[C@H](CO)[C@@H](O)[C@H](O)[C@@H]2O)cc(O)cc1[C@@H](C(=O)NCCCN(C)C)NC3=O [Dalbavancin]	0.58	0.819	1.15	0.48	0.566	0.603
COC(=O)N[C@H](C(=O)N1CCC[C@H]1c1ncc(-c2ccc(-c3ccc(-c4cnc([C@@H]5CCCN5C(=O)[C@@H](NC(=O)OC)C(C)C)[nH]4)cc3)cc2)[nH]1)C(C)C	1.52	1.63	1.12	1	0.904	1.5
N#Cc1cnc(Nc2cc(NC[C@H]3CNCCO3)c(C(F)(F)F)cn2)cn1	3.22	2.16	2.89	3.11	2.5	1.99
O=C(N/N=C/c1ccc(O)c(O)c1)c1cc2ccccc2cc1O [Dynasore]	0.917	1.21	0.791	0.928	1.13	0.791
CCC(c1ccccc1)c1c(O)c2ccccc2oc1=O (stereo unspecified) [Phenprocoumon]	0.851	1.11	0.728	1.04	0.975	0.957
N=C(N)NC(=O)c1nc(Cl)c(N)nc1N [Amiloride HCl]	1.05	0.988	0.844	0.922	1.33	0.94
CN(C)CCN(Cc1ccccc1)c1ccccn1 [Tripelennamine HCl]	1.42	0.863	0.966	1.05	0.581	1.72
Nc1ccn([C@H]2CC[C@@H](CO)O2)c(=O)n1 [Zalcitabine]	1.06	0.768	1.6	0.942	2.07	1.13

SMILES	Euclidean distance (786-O)	Euclidean distance (A549)	Euclidean distance (DU145)	Euclidean distance (FB)	Euclidean distance (HEPG2)	Euclidean distance (OVCAR4)
CC1=C(C(=O)OCCN(Cc2ccccc2)c2ccccc2)C(c2cccc([N+](=O)[O-])c2)C(P2(=O)OCC(C)(C)CO2)=C(C)N1 (stereo unspecified) [Efonidipine]	1.73	1.93	1.02	0.739	0.968	0.999
C=CC(=O)Nc1ccc2ncnc(Nc3cccc(Br)c3)c2c1	1.72	2.07	1.78	2.78	1.47	2.99
CN(C)Cc1ccc(S(=O)(=O)n2ccc(/C=C/C(=O)NO)c2)cc1 [Resminostat]	2.67	2.99	2.58	3.52	2.9	2.81
C#Cc1cccc(Nc2ncnc3cc(OCCOC)c(OCCOC)cc23)c1 [Erlotinib HCl (OSI-744)]	1.55	1.87	1.94	1.57	0.884	2.37
OCCOCCN1CCN(C(c2ccccc2)c2ccc(Cl)cc2)CC1 (stereo unspecified) [Hydroxyzine 2HCl]	1.32	0.879	1.07	0.804	1.04	1.17
Cc1cc(C(C)(C)C)cc(C)c1CC1=NCCN1 [Xylometazoline HCl]	0.708	0.547	0.707	0.795	0.707	0.903
Cc1coc2c1C(=O)C(=O)c1c-2ccc2c(C)cccc12 [Tanshinone I]	1.41	0.593	1.07	1.35	1.25	1.18
CC[C@@H]1/C=C(\C)C[C@H](C)C[C@H](OC)[C@H]2O[C@@](O)(C(=O)C(=O)N3CCCC[C@H]3C(=O)O[C@H](/C(C)=C/[C@@H]3CC[C@@H](O)[C@H](OC)C3)[C@H](C)[C@@H](O)CC1=O)[C@H](C)C[C@@H]2OC [Ascomycin (FK520)]	1.06	1.18	1.28	1.43	0.58	0.799
Nc1nc(NC2CC2)c2ncn([C@H]3C=C[C@@H](CO)C3)c2n1 [Abacavir sulfate]	1.09	1.86	1.39	1.19	0.688	1.74
Cc1[nH]c(=O)c(C#N)cc1-c1ccncc1 [Milrinone]	0.957	0.855	0.761	0.918	0.762	0.888
CCN1CCN(c2ccc(Nc3cc(N(C)C(=O)Nc4c(Cl)c(OC)cc(OC)c4Cl)ncn3)cc2)CC1 [BGJ398 (NVP-BGJ398|Infigratinib)]	3.87	4	2.87	3.62	2.39	4.1
O=C(/C=C/c1ccc(O)cc1)c1ccc(O)cc1O [Isoliquiritigenin]	0.936	1.2	1.16	0.82	0.786	0.885
CCn1cc(C(=O)O)c(=O)c2cc(F)c(N3CCNCC3)cc21 [Norfloxacin]	1.28	0.791	0.924	1.26	0.65	1.01
CC(=O)NS(=O)(=O)c1ccc(N)cc1 [Sulfacetamide]	1.08	0.619	1.45	1.07	0.298	1.01
CCN1CCCC1CNC(=O)c1cc(S(=O)(=O)CC)c(N)cc1OC (stereo unspecified) [Amisulpride]	1.04	0.717	1.15	1.07	0.566	1.01
Cc1cc(O)c2c(c1)C(=O)c1cccc(O)c1C2=O [Chrysophanic Acid]	1.36	0.646	1.3	1.64	1.34	1.43
O=C(Nc1c[nH]nc1-c1nc2ccc(CN3CCOCC3)cc2[nH]1)NC1CC1	3.05	3.01	3	2.87	2.74	2.7
Nc1nc(F)nc2c1ncn2[C@@H]1O[C@H](COP(=O)(O)O)[C@@H](O)[C@@H]1O [Fludarabine Phosphate]	2.13	2.48	1.94	3.2	1.57	2.98
COc1ccc2[nH]c([S@@+]([O-])Cc3ncc(C)c(OC)c3C)nc2c1 [NEXIUM (esomeprazole magnesium)]	1.31	0.829	1.47	0.904	1.81	1.65
CCNC(=O)[C@@H]1CCCN1C(=O)[C@H](CCCN=C(N)N)NC(=O)[C@H](CC(C)C)NC(=O)[C@@H](C)NC(=O)[C@H](Cc1ccc(O)cc1)NC(=O)[C@H](CO)NC(=O)[C@H](Cc1c[nH]c2ccccc12)NC(=O)[C@H](Cc1cnc[nH]1)NC(=O)[C@@H]1CCC(=O)N1 [Alarelin Acetate]	0.728	1.38	0.974	2.05	1.87	1.24
OCC1=C[C@@H](O)[C@@H]2C=CO[C@@H](O[C@@H]3O[C@H](CO)[C@@H](O)[C@H](O)[C@H]3O)[C@H]12 [Aucubin]	0.893	0.414	2.53	0.949	0.503	1.5
Oc1ccc(OCc2ccccc2)cc1 [Monobenzone]	2.36	2.32	2.56	1.45	0.99	2.11
CC(C)Cc1ccc([C@@H](C)C(=O)NS(C)(=O)=O)cc1 [Reparixin (Repertaxin)]	1.16	0.942	0.933	1.09	1.25	1.04
